Hits are enriched below; roughly 0.88% of the tested compounds scored in any of these assays.
Her2 expr inh = inhibitors of human Her2 kinase expression. HER2 level % of control, % at 10 µM. P04626. SKBR-3 HER2 protein level, AlphaScreen, 18-24 h; hits give low values. 65,000 compounds, 0.69% hits. AID 645;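 active = HER2 level under 5% of the carrier-only control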;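 also: 100% = DMSO carrier and 0% = 500 nM PU-H71 HSP90 inhibitor; lower value means stronger loss of Her2 protein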
FXIIa inh mix = inhibitors of human coagulation factor XIIa, pooled mixtures; purified FXIIa, fluorogenic substrate; inhibition, % at 5 µM; 62,000 compounds, 0.2% hits; AID 684;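 also: 0% = enzyme without compound and 100% = no enzyme blank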
Target sequence (P00748 20-372 limits assumed): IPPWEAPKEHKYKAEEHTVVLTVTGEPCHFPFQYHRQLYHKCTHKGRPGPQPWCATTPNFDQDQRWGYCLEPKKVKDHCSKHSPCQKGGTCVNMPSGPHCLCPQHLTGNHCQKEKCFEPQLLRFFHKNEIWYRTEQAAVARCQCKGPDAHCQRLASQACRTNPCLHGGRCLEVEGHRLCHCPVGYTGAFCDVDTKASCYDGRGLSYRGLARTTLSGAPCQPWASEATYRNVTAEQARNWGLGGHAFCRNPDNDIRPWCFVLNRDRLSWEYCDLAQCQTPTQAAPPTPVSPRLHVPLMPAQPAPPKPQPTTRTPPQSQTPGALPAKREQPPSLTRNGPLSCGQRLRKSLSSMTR
Target sequence (P00748 373-615 limits assumed): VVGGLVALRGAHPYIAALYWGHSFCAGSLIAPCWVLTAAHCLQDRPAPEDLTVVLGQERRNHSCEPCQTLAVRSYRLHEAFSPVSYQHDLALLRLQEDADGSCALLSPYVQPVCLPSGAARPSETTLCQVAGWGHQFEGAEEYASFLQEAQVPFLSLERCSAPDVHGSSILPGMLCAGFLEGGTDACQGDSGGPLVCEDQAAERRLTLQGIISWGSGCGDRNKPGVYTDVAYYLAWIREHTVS
FXIa inh mix = inhibitors of human coagulation factor XIa, pooled mixtures | purified FXIa, fluorogenic substrate | inhibition, % at 5 µM | 62,000 compounds, 0.19% hits;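 also: each value is inhibition by a whole ten-compound pool holding the compound; 0% = enzyme with no mixture and 100% = wells lacking enzyme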
MT1-MMP txn act = MT1-MMP promoter transcription activation; AID 750; activation factor at 10 µM; 86,000 compounds, 0.16% hits; HT1080 MT1-MMP promoter luciferase reporter, luminescence, overnight; hits give high values;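 active = activation factor of at least 2 for MT1-MMP transcription at 10 µM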
An asterisk follows results filed as active; . = no result shown. Rule as the data show it, unless noted: active = inhibition above about 20% (passing the limit was not always enough); inactive = the rest.

SMILES | Her2 expr inh | FXIIa inh mix | FXIa inh mix | MT1-MMP txn act
COC(=O)c1ccc(C(/C=C/[C@@H](C)C(=O)NCc2ccc(OC)c(O)c2)NC(=O)OCc2ccccc2)cc1 (some centres not stated) | . | . | . | 1.1
C/C=C(/C)C(=O)OC1c2c(ccc3ccc(=O)oc23)OC(C)(C)C1OC(C)=O (configuration not stated) | . | . | . | 1.2
O=C(NCc1ccco1)C(Cc1ccccc1)N1C(=O)c2ccccc2C1=O (configuration not stated) | -20* | 4 | 26* | 1.1
CCCc1cc2c(n1Cc1ccc(OC)cc1)C(C)C1CN(C(=O)c3ccccc3)C(C)(C(=O)OC)C21 (configuration not stated) | . | . | . | 1.1
CCOP(=O)(c1ccccc1Cl)C1(O)CCCCC1 (configuration not stated) | -28* | 6 | 7 | 1.2
O=S1(=O)C=C(Sc2nnc(-c3ccccc3)o2)c2ccccc21 | -9.4* | 6 | 5 | 1.3
CCN1C(=O)CC(C(=O)Nc2ccc(F)cc2)SC1=Nc1ccc2c(c1)OCO2 (configuration not stated) | -27* | -17 | 6 | 0.9
Cc1ccccc1-n1nc2c(c1NC(=O)c1cc3ccccc3oc1=O)CS(=O)C2 (configuration not stated) | 85 | 6 | -22 | 1.4
CCOC(=O)N1CCN(C(=O)CSCc2nc(-c3ccccc3C)oc2C)CC1 | -23* | 1 | 9 | 1
CCC/C=C(\CCC)C(NS(=O)(=O)c1ccc(Cl)cc1)c1ccc(C(=O)OC)cc1 (configuration not stated) | . | . | . | 1.3
COC(=O)[C@@]1(Cc2ccccc2)[C@H]2c3cc(C(=O)N(C)C)n(Cc4ccccc4)c3C[C@H]2CN1C(=O)c1ccccc1 | . | . | . | 1.2
CC(C)C(=O)Nc1nc(-c2ccccc2)ns1 | . | . | . | 2*
Cc1csc(NC(=O)c2ccc(C)c(S(=O)(=O)N3CCCCC3)c2)n1 | 92 | 13 | 2 | 1.2
CC1(C)Oc2ccc3ccc(=O)oc3c2C(N2CCCCC2)C1O (configuration not stated) | 116 | 20* | 4 | 1.2
COc1cccc(N2CCN(c3ncnc4c3[nH]c3ccc(F)cc34)CC2C)c1 (configuration not stated) | -26* | -2 | 2 | 0.3
COc1ccc(CCNC(=O)c2cc(-c3ccccc3)on2)cc1OC | 97 | 47* | 7 | 1.1
CCC(=O)Nc1nc(-c2ccccc2)ns1 | . | . | . | 1.7
COC(=O)[C@@H]1C[C@@H]2CC[C@@H](O)C[C@@H]2N1CC1CCCCC1 | . | . | . | 1.9
O=C(CCCCCN1C(=O)CCC1=O)Nc1ccc2c(c1)OCO2 | 93 | 23* | 5 | 1.2
Cc1ccc(C(=O)Nc2ccc3cn[nH]c3c2)cc1S(=O)(=O)N1CCCCC1 | . | . | . | 2.1*
C[C@H]1C2=C3[C@@H](C[C@H]4C(=O)N(c5ccccc5)C(=O)[C@H]4[C@H]3[C@@]3(Cc4ccccc4)C(=NCCc4c[nH]c5ccccc45)OC(=O)N3C2=O)[C@H]2C(=O)N(c3ccccc3)C(=O)[C@H]21 | . | . | . | 1.2
COc1ccc(CCNC(=O)CSc2nc(N)c(C#N)c(-c3cccs3)c2C#N)cc1OC | 1.8* | 9 | 4 | 1.1
CCOC(=O)CSc1nnc(CNC(=O)Cc2ccccc2)n1C | 100 | 13 | 26 | 1
COc1ccccc1N1CCN(C(c2cccs2)c2nnnn2C2CCCC2)CC1 (configuration not stated) | -30* | 10 | -12 | 1.2
Clc1ccc(-n2nnnc2Sc2ncnc3sccc23)cc1 | -11* | 6 | 1 | 1
SMILES | Her2 expr inh | FXIIa inh mix | FXIa inh mix | MT1-MMP txn act
COc1cc(-c2nc(-c3ccc(NC(=O)c4ccc5c(c4)OCO5)cc3)no2)cc(OC)c1OC | -3.3* | 6 | 6 | 1.3
COC(=O)COn1c(SC(C)C)nc2ccccc2c1=O | . | . | . | 1.2
O=C(Nc1ccc2ccccc2c1)[C@H]1C[C@@H]1[C@H](NP(=O)(c1ccccc1)c1ccccc1)c1ccccc1 | . | . | . | 1
CCOP(=O)(c1ccccc1)C1(C#N)CCCC1 (configuration not stated) | 101 | . | . | 1.1
COc1ccc(S(=O)(=O)n2nc(OC(=O)c3ccccc3)cc2N)cc1 | 133 | 12 | 28* | 1.1
CCOc1ccccc1N(CC(=O)O)S(=O)(=O)c1ccc(C)cc1 | 72 | 6 | 15 | 1
Nc1c(S(=O)(=O)c2cccc(Cl)c2)c2nc3ccccc3nc2n1/N=C/c1ccc(O)c(O)c1 | -13* | 3 | 14 | 0.8
COC(=O)[C@@]1(Cc2ccc(F)cc2)[C@H]2c3cc(C(=O)N4CCCC4)n(Cc4c(CO)[nH]cc(C)c4=O)c3C[C@H]2CN1C(=O)c1ccccc1 | . | . | . | 1.2
O=C(NCC(=O)N(CCc1ccccc1)C(C(=O)NC1CCCC1)c1cccnc1)c1ccco1 (configuration not stated) | -19* | 1 | -2 | 1.1
